# Experimental data published in paper PMC5540273 (PLoS ONE, 2017).
# Assays:
# Settings in all cases: concentration: 1 μM, replicates: in singlicate; n = 1
# ERK4 = tested on: T1, ERK4
# T1 construct: gene MAPK4
# ERK5 = tested on: T2, ERK5
# T2 construct: gene MAPK7
# ERK8 = tested on: T3, ERK8
# T3 construct: gene MAPK15
# ERN1 = tested on: ERN1
# FAK = tested on: T4, FAK
# T4 construct: gene PTK2
# FER = tested on: FER
# FES = tested on: FES
# FGFR1 = tested on: FGFR1
# FGFR2 = tested on: FGFR2
# FGFR3 = tested on: FGFR3
# 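Further: KINOMEscan kinase panel screen.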
SMILES,%Inh (ERK4) [%],%Inh (ERK5) [%],%Inh (ERK8) [%],%Inh (ERN1) [%],%Inh (FAK) [%],%Inh (FER) [%],%Inh (FES) [%],%Inh (FGFR1) [%],%Inh (FGFR2) [%],%Inh (FGFR3) [%]
C[C@@H]1CCN(C(=O)CO)C[C@@H]1N(C)c1ncnc2[nH]ccc12,19,0,9,0,0,8,0,12,7,0
Fc1ccc(-c2ncn(CCCNCc3ccccc3)c2-c2ccncc2)cc1,14,0,13,14,0,13,23,0,0,0
Nc1n[nH]c2nnc(-c3ccccc3)cc12 [SB-517389],30,0,18,3,0,0,0,0,5,11
Cl.c1ccc(Cn2ncc3cc(Nc4ncnc5ccccc45)ccc32)cc1 [GW273749],35,0,0,34,0,13,0,0,0,0
CNc1nccc(-c2c(-c3ccc(F)cc3)ncn2CCCN2CCOCC2)n1 [SB-222516],2,0,14,0,6,12,7,26,0,0
CN1c2ccc(-c3ccc(C(=O)NCCO)cc3)cc2-c2[nH]ncc2S1(=O)=O,0,0,12,1,,11,17,30,0,0
CCC(CC)(CC)n1cnc2c(N)ncnc21 [SKF-97620],0,0,1,26,0,0,10,17,100,0
Cc1cccc(-c2nc(Nc3ccc4[nH]nnc4c3)c3ccccc3n2)n1 [GW867587],0,0,0,0,0,0,0,0,0,0
Cn1ccc2ncnc(Oc3ccc(NC(=O)Nc4cccnc4)c(Cl)c3)c21,0,5,0,37,0,0,16,0,0,0
COc1cc2ncnc(Nc3ccc(OCc4ccccc4Br)c(Cl)c3)c2cc1OC.Cl [GI261590],32,0,0,0,0,18,25,0,38,12
CC(C)(C)OC(=O)NC1CCCN(c2cc(-c3ccc4c(N)n[nH]c4c3)nc(N)n2)C1 (stereo not shown) [GSK2286096],23,29,0,7,0,0,0,0,4,22
